These results are taken from PubChem BioAssay (Tox21).

Experiment [1] deals with Gonadotropin-releasing hormone receptor (Homo sapiens) (UniProt P30968). Put plainly: Human gonadotropin-releasing hormone receptor (GnRHR) small molecule agonists, calcium flux assay in GnRHR-HEK293 cells (AID 1920063). Also: nearly all actives have a fitted effect of over 35% in size. In a few lines:
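Intracellular calcium rise is the read-out: engineered human GnRHR HEK293 cells, dye-loaded, are exposed to DMSO-dissolved compounds and fluorescence at Ex/Em 480/540 is tracked for 3 min.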
A general note: Calcium flux is commonly read through the fluorescence of an indicator in the cells.

The nature of experiment [2]: G protein-coupled receptor (GPCR) small molecule agonists, calcium flux assay: HEK293 wild type cell line counter screen (AID 1920065). The gist of the method:
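Fluorescence intensity signals activation. After overnight (18 h) culture and a 1 h calcium dye load at 37 C, compounds are added by pin tool and the plate read at 480/540 nm for 3 min in 1 s steps.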

A short description of experiment [3]: p53 small molecule agonists, cell-based qHTS assay with human liver microsomes (AID 1963577). In a few lines: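 Cells carrying a p53-responsive bla reporter were rested 5 h (37 C, 5% CO2) before compound transfer. Human liver microsomes plus NADPH, 0.5 mg/mL final apiece, supplied metabolism during the 16 h 37 C exposure.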
(Quantitative high-throughput screening tests each substance at several concentrations.)

Experiment [4] can be described thus: p53 small molecule agonists, cell-based qHTS assay with rat liver microsomes (AID 1963578). In a few lines:
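Fluorescence from a beta-lactamase reporter under a p53 response element was measured after cells had been incubated 16 h at 37 C with test compound and rat liver microsomes plus NADPH (0.5 mg/mL final each).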

A short description of experiment [5]: p53 small molecule agonists, cell-based qHTS assay with human liver microsomes: qHTS cell viability counter screen (AID 1963579). Also: nearly all actives have a fitted effect of over 45% in size. Also: potency is read from the fitted curve at half-maximal effect. The gist of the method:
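Seed p53RE-bla cells at 4,000 per well; incubate 5 h at 37 C; add compound, human liver microsomes and NADPH; incubate 16 h at 37 C; add CellTiter-Glo; after 30 min at room temperature, read luminescence.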

Experiment [6] is described as follows: p53 small molecule agonists, cell-based qHTS assay with rat liver microsomes: qHTS cell viability counter screen (AID 1963580). Also: nearly all actives have a fitted effect of over 45% in size. The gist of the method: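 Luminescent ATP readout (CellTiter-Glo, 30 min at room temperature) reports viability of p53RE-bla HCT-116 cells after 16 h at 37 C with test compounds under metabolic activation by rat liver microsomes and NADPH at 0.5 mg/mL final each.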

The nature of experiment [7]: p53 small molecule agonists, cell-based qHTS assay: qHTS cell viability counter screen (AID 1963581). Also: nearly all actives have a fitted effect of over 45% in size. In a few lines:
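Luminescence from CellTiter-Glo, reflecting ATP content, serves as the cytotoxicity measure; it is taken after the 2 h reporter substrate step in HCT-116 p53RE-bla cells dosed for 16 h at 37 C.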

The nature of experiment [8]: p53 small molecule agonists, cell-based qHTS assay (AID 1963582; active = well fitted activation curve with a large enough effect in the signal ratio in the repeat runs, not every such curve was filed as active; the % refers to the signal ratio). The gist of the method:
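After plating, p53RE-bla cells sat 5 h in the incubator; compounds or DMSO vehicle were pinned in; a 16 h incubation at 37 C followed; FRET substrate was added and, 2 h later at RT, fluorescence was measured.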

The target in experiment [9] is 5-hydroxytryptamine receptor 2A (Homo sapiens) (UniProt P28223). The experiment can be described thus: 5-hydroxytryptamine receptor 2A (HTR2A) small molecule antagonists, cell-based qHTS assay (AID 1963586). Also: nearly all actives have a fitted effect of over 45% in size. Also: potency is read from the fitted curve at half-maximal effect. The gist of the method:
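CHO cells stably expressing human HTR2A were plated for 18 h at 37 C, then loaded with calcium dye for 1 h. Compounds were preincubated 5 min at room temperature before DOI (4 nM solution) was added. Kinetic fluorescence was read for 3 min.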

Experiment [10] shares this target. The experiment can be described thus: 5-hydroxytryptamine receptor 2A (HTR2A) small molecule agonists, cell-based qHTS assay (AID 1963587). Also: nearly all actives have a fitted effect of over 30% in size. The gist of the method:
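HTR2A-CHO cells, plated 18 h at 37 C/5% CO2, dye-loaded 1 h at 37 C; compounds in DMSO added by pin tool (agonist mode). Intracellular calcium flux read as kinetic fluorescence on FDSS over 2 min at 1 s intervals.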

Experiment [11] deals with Muscarinic acetylcholine receptor M1 (Homo sapiens) (UniProt P11229). The experiment can be described thus: Cholinergic receptor muscarinic 1 (CHRM1) small molecule antagonists, cell-based qHTS assay (AID 1963588). Also: nearly all actives have a fitted effect of over 40% in size. In a few lines:
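Compounds were tested at 15 concentrations in three independent runs. Dye-loaded CHRM1-CHO cells were exposed 5 min at room temperature before stimulation by acetylcholine added at 50nM. Intracellular calcium was read kinetically on FDSS for 3 min.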

For experiment [12] the target is unchanged. The experiment can be described thus: Cholinergic receptor muscarinic 1 (CHRM1) small molecule agonists, cell-based qHTS assay (AID 1963589). Also: nearly all actives have a fitted effect of over 35% in size. The gist of the method: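 Fluorescent calcium dye reports M1 activation in stably transfected CHO cells. Compounds, 15 concentrations, added after 1 h dye loading at 37 C; kinetic reading at 1 sec intervals.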
Experiment [13] in a line: cAMP Responsive Elements (CRE) small molecule agonists, cell-based qHTS assay (AID 1963590). In a few lines:
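Compound exposure lasted 3 h at 37 C/5% CO2 in CRE-bla HEK 293T cells grown in assay medium with 10% dialyzed FBS and 25 mM HEPES. Reporter signal came from LiveBLAzer B/G FRET substrate, 2 h, room temperature.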

Experiment [14] can be described thus: cAMP Responsive Elements (CRE) small molecule antagonists, cell-based qHTS assay (AID 1963591; active = well fitted inhibition curve with a large enough effect in the signal ratio in the repeat runs, not every such curve was filed as active; the % refers to the signal ratio). In a few lines: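 Stimulation used NKH477 at a final 0.25 uM for 3 h in compound-treated CRE-bla HEK293T cells, seeded 18 h beforehand. Reporter activity was measured with LiveBLAzer B/G FRET substrate after 2 h at room temperature.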
Experiment [15] deals with D(2) dopamine receptor (Homo sapiens) (UniProt P14416). The experiment can be described thus: Dopamine D2 receptor (DRD2) small molecule agonists, cell-based qHTS assay (AID 1963594). Also: nearly all actives have a fitted effect of over 35% in size. The gist of the method: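 HEK293 cells stably expressing DRD2 were cultured 24 h at 37 C, then given Ro20-1724 (0.1 mM final) and compounds for 10 min at room temperature. NKH477 (200nM) was then added for 30 min. cAMP was read by HTRF.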

The target is the same in experiment [16]. The experiment can be described thus: Dopamine D2 receptor (DRD2) small molecule antagonists, cell-based qHTS assay (AID 1963595; active = well fitted inhibition curve with a large enough effect in the signal ratio in the repeat runs, with a control signal flat; the % refers to the signal ratio; also: potency is read from the fitted curve at half-maximal effect). In a few lines: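 Antagonism was scored as restored cAMP in HEK293-DRD2 cells. These cells were stimulated with 200 nM NKH477 and 12 nM quinpirole for 30 min at room temperature, in the presence of 0.1 mM Ro20-1724.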
For experiment [17], the target named is KiSS-1 receptor (Homo sapiens) (UniProt Q969F8). The experiment can be described thus: Human kisspeptin (KISS1R) small molecule agonists, calcium flux assay in KISS1R-HEK293 cells (AID 1920064; active = well fitted activation curve with a large enough effect in the repeat runs). In a few lines:
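Concentration-response testing used 15 concentrations in triplicate on human KISS1R-expressing HEK293 cells. Calcium-dependent fluorescence (Ex/Em 480/540) was followed kinetically for 3 min after compound transfer.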

Experiment [18] deals with Beta-2 adrenergic receptor (Homo sapiens) (UniProt P07550). Put plainly: Adrenergic beta2 receptor (ADRB2) small molecule antagonists, cell-based qHTS assay (AID 1963592). Also: nearly all actives have a fitted effect of over 50% in size. Also: potency is read from the fitted curve at half-maximal effect. The gist of the method: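 Assay format: CHO-ADRB2 cells, 18-20hr seeding at 37C/5% CO2, then compound plus 1nM isoproterenol agonist mix for 0.5hr RT. Homogeneous time-resolved fluorescence cAMP detection after 1hr, expressed as 665/615 nm ratio.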

Experiment [19] in a line: Nuclear factor erythroid 2-related factor 2/antioxidant responsive element (Nrf2/ARE) small molecule agonists: luciferase reporter gene qHTS assay in human keratinocytes (AID 1919969). Also: nearly all actives have a fitted effect of over 35% in size. Also: potency is read from the fitted curve at half-maximal effect. A general note: A reporter such as luciferase makes a cellular process visible.
Experiment [20] addresses Beta-2 adrenergic receptor (Homo sapiens) (UniProt P07550). Put plainly: Adrenergic beta2 receptor (ADRB2) small molecule agonists, cell-based qHTS assay (AID 1963593).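 Also: CHO cells stably overexpressing human ADRB2.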 In a few lines: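 CHO cells stably over-expressing ADRB2 were plated overnight at 37C, then dosed with compounds plus a stimulation mix containing 100uM IBMX and 25uM Ro-20-1724 for 0.5hr at room temperature. cAMP was measured by HTRF competition, 1hr.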

A number with no mark means an inactive call. Inconclusive results are not listed. The source made the active and inactive calls. Unless noted, calls follow the shape of the full dose curve.

Chain of D(2) dopamine receptor (Homo sapiens) (P14416 whole entry, looked up): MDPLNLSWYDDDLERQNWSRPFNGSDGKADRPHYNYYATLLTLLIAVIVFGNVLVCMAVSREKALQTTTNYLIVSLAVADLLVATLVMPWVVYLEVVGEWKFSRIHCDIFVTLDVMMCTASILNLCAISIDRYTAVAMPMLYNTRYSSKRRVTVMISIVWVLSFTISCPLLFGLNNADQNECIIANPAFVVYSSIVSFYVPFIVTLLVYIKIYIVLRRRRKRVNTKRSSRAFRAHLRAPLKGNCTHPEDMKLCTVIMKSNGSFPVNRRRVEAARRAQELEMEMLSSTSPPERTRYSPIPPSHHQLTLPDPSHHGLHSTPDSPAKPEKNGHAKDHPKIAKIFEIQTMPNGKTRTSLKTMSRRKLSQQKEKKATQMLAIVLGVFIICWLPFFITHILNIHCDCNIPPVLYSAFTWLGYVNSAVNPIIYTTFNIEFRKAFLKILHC
Chain of KiSS-1 receptor (Homo sapiens) (Q969F8 whole entry, looked up): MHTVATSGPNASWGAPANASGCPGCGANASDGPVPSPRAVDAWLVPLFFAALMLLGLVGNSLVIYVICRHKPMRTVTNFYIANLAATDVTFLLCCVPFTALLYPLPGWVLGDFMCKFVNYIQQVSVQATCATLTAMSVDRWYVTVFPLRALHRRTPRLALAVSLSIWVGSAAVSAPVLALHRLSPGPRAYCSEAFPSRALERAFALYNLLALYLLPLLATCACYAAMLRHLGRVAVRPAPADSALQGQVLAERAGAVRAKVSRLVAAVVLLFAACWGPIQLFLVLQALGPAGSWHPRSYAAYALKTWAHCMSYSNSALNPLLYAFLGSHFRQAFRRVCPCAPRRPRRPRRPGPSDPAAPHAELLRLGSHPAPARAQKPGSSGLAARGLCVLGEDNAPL
Chain of Muscarinic acetylcholine receptor M1 (Homo sapiens) (P11229 whole entry, looked up): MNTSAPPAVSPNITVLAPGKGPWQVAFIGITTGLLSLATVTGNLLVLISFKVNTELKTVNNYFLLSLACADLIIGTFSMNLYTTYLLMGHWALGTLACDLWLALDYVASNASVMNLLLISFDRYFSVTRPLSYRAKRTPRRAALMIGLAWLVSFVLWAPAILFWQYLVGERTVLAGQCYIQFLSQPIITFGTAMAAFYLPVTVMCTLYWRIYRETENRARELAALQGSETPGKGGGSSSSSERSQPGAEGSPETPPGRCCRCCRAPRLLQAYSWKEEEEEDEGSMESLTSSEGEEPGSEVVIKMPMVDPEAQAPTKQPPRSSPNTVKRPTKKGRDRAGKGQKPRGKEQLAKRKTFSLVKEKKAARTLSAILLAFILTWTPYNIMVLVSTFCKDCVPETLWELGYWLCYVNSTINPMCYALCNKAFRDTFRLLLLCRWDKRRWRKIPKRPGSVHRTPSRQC
Chain of 5-hydroxytryptamine receptor 2A (Homo sapiens) (P28223 whole entry, looked up): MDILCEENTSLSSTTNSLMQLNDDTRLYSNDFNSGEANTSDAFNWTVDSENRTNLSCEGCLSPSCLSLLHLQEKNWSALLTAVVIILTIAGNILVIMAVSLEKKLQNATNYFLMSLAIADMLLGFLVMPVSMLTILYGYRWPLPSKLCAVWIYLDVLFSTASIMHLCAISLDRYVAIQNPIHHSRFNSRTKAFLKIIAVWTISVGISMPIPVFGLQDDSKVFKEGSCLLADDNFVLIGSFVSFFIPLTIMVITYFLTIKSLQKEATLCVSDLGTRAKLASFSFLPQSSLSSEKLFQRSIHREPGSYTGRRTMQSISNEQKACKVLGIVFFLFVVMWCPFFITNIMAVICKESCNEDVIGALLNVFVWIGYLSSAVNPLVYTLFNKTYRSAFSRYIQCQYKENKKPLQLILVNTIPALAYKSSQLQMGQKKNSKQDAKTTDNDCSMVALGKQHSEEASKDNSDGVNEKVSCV
Chain of Gonadotropin-releasing hormone receptor (Homo sapiens) (P30968 whole entry, looked up): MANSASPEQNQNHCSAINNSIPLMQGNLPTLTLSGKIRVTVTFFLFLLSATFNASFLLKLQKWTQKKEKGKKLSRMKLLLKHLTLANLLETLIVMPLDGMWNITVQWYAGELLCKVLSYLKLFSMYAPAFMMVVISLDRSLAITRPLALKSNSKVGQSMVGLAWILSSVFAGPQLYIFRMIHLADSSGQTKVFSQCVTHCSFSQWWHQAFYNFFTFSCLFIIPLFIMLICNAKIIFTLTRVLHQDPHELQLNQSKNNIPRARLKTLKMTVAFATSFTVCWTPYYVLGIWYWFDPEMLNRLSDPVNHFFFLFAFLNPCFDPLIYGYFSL
Chain of Beta-2 adrenergic receptor (Homo sapiens) (P07550 whole entry, looked up): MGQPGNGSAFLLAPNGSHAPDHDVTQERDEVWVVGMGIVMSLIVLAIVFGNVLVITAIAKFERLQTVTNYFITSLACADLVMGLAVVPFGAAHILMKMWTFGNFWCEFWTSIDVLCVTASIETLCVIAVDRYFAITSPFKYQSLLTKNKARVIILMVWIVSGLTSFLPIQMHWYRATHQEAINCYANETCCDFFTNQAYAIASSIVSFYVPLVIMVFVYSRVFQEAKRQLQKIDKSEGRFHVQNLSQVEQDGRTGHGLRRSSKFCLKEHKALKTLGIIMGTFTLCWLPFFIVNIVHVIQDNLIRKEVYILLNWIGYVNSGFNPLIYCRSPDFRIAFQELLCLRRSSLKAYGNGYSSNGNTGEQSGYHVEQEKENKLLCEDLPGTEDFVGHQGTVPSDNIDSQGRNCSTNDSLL

Take `COc1cc2c(cc1N)oc1ccccc12`: the Potency entry in experiment [1], in experiment [3], in experiment [4], in experiment [6], in experiment [7] and in experiment [8] was “inactive” throughout. For the same compound, the Potency entry in experiment [9], in [10], in [11], in experiment [12], in experiment [13] and in [14] was “inactive” each time. Besides, the Potency result in experiment [15] and in [16] was “inactive” each time. In addition, in experiment [2], the outcome was inactive. Moreover, the Potency in experiment [5] is 33.1 µM (active).
On to `COc1ccc(/C(C)=C/C(=O)O)c(OC)c1`, for which the Potency entry in [1], in experiment [3], in experiment [4], in experiment [5], in [7] and in [8] was “inactive” in each case. The Potency result in experiment [9], in experiment [10], in experiment [11], in experiment [12], in [13] and in experiment [18] was “inactive” in each case. Also, the Potency entry in [15] was “inactive”. Moreover, the result in experiment [17] and in experiment [2] was inactive.
Turning to `CC(C)NCCCC1(C(N)=O)c2ccccc2-c2ccccc21`, the Potency result in [19], in experiment [3], in [4], in experiment [5], in experiment [6] and in experiment [7] was “inactive” each time. In addition, the Potency entry in experiment [8], in [10], in experiment [12], in experiment [13], in experiment [14] and in [18] was “inactive” throughout. The Potency entry in experiment [15] and in experiment [16] was “inactive” throughout. Moreover, the outcome in [17] and in experiment [2] was inactive.
Regarding `O=C1NCN(c2ccccc2)C12CCN(CCCC(c1ccc(F)cc1)c1ccc(F)cc1)CC2`, the Potency result in [19], in experiment [1], in experiment [3], in experiment [4], in [5] and in experiment [10] was “inactive” each time. Moreover, the Potency entry in experiment [12] and in experiment [15] was “inactive” throughout. For the same compound, the Potency was 0.0516 µM (active) in experiment [9], 23.7 µM (active) in experiment [18] and 0.0335 µM (active) in experiment [16].
Consider `CCOC(=O)c1ccccc1O`, for which the Potency result in experiment [19], in experiment [1], in experiment [3], in experiment [4], in experiment [5] and in experiment [6] was “inactive” each time. Moreover, the Potency entry in experiment [8], in experiment [9], in experiment [10], in [11], in experiment [13] and in experiment [14] was “inactive” in each case. Besides, the Potency entry in experiment [18], in experiment [20], in experiment [15] and in [16] was “inactive” in each case. The outcome in experiment [17] was inactive.
Regarding `CC(C)OCC1CO1` (stereo unspecified), in experiment [19], the Potency is 30.5 µM (active). In addition, the Potency result in experiment [1], in experiment [3], in experiment [4], in experiment [6], in experiment [8] and in [10] was “inactive” throughout. Besides, the Potency entry in experiment [11], in experiment [13], in experiment [18] and in [15] was “inactive” each time.
As for `O=C1c2ccccc2C(=O)C1c1ccc2ccccc2n1`, the Potency entry in experiment [1], in [3], in experiment [4], in experiment [5], in experiment [8] and in [10] was “inactive” each time. The Potency entry in [11], in experiment [12], in experiment [13], in experiment [14], in [18] and in [15] was “inactive” throughout. The Potency result in experiment [16] was “inactive”. Further, the outcome in experiment [17] and in [2] was inactive.
With `CNCCc1ccccn1`, the Potency result in experiment [19], in experiment [3], in experiment [4], in [5], in experiment [6] and in experiment [7] was “inactive” in each case. Further, the Potency result in experiment [8], in experiment [13], in experiment [14], in experiment [18] and in experiment [15] was “inactive” throughout. Also, the result in [17] and in [2] was inactive.
Consider `CC1OC(=O)C(C)OC1=O` (stereo unspecified), for which the Potency entry in experiment [19], in [1], in [3], in [4], in [5] and in [8] was “inactive” in each case. The Potency entry in experiment [9], in experiment [10], in experiment [11], in experiment [12], in experiment [13] and in experiment [14] was “inactive” each time. The Potency result in [18], in experiment [20], in experiment [15] and in [16] was “inactive” in each case. Also, the result in [17] was inactive.
